Values joined by “and” are separate entries in the source; they are usually repeats but may differ in a detail not shown here. Equal entries are not always repeated. Out of some 5,500 compounds screened, about 2,000 (36%) were called active. Inconclusive results (about 18%) are left out. Rule as the data show it: active = normalized growth mostly below about 0.91 (no sharp cut-off); inconclusive = no clear call, values can overlap the other calls; inactive = mostly above about 0.92. The list shows a part of the results.
Assay: chemical genetic growth profiling, strain panel (AID 1159580);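 also: tested at 20 µM; growth read once vehicle control cultures reached saturation at 30 °C; 1 = growth at the plate median or of vehicle wells; lower values mean less growth of the strain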
Details: S. cerevisiae deletion strains, growth OD

Measured: normalized growth

COc1ccc([C@H]2Oc3cc(OC)cc(OC)c3C[C@H]2O)cc1
inactive: locus YAL013W, strain DEP1, active compounds read low 1.01 | locus YAL021C, strain ccr4, active compounds read low 1 | locus YAL026C, strain drs2, active compounds read low 0.995 | locus YAL030W, strain snc1, active compounds read low 0.993 | locus YBL061C, strain skt5, active compounds read low 0.997 | locus YBR009C, strain hhf1, active compounds read low 1.01 | locus YBR021W, strain FUR4, active compounds read low 1.06 | locus YBR023C, strain chs3, active compounds read low 1 | locus YBR171W, strain sec66, active compounds read low 0.98 | locus YBR229C, strain ROT2, active compounds read low 1 | locus YBR231C, strain swc5, active compounds read low 1.01 | locus YBR279W, strain paf1, active compounds read low 0.994 | locus YCL011C, strain gbp2, active compounds read low 0.997 | locus YCL016C, strain dcc1, active compounds read low 1 | locus YCL029C, strain bik1, active compounds read low 1.01 | locus YCL061C, strain MRC1, active compounds read low 0.987 | locus YCL069W, strain vba3, active compounds read low 0.996 | locus YCR088W, strain abp1, active compounds read low 0.999 | locus YDL005C, strain med2, active compounds read low 0.996 | locus YDL035C, strain GPR1, active compounds read low 1.05 | locus YDL040C, strain nat1, active compounds read low 1 | locus YDL074C, strain BRE1, active compounds read low 1.12 | locus YDL101C, strain DUN1, active compounds read low 1.01 | locus YDL185W, strain tfp1, active compounds read low 1.01 | locus YDL192W, strain arf1, active compounds read low 1 | locus YDR001C, strain nth1, active compounds read low 0.998 | locus YDR069C, strain doa4, active compounds read low 1.01 | locus YDR101C, strain arx1, active compounds read low 0.983 | locus YDR137W, strain rgp1, active compounds read low 0.867 | locus YDR159W, strain sac3, active compounds read low 0.998 | locus YDR162C, strain NBP2, active compounds read low 1.03 | locus YDR195W, strain ref2 1.05 | locus YDR297W, strain sur2, active compounds read low 1 | locus YDR318W, strain mcm21, active compounds read low 1 | locus YDR334W, strain swr1, active compounds read low 1.01 | locus YDR335W, strain msn5, active compounds read low 1 | locus YDR388W, active compounds read low 1.01 | locus YDR392W, strain spt3, active compounds read low 0.948 | locus YDR502C, strain sam2, active compounds read low 1.01 | locus YEL003W, strain gim4, active compounds read low 0.996 | locus YEL037C, strain rad23, active compounds read low 0.989 | locus YEL061C, strain CIN8 (second series), active compounds read low 1 | locus YEL061C, strain CIN8, active compounds read low 1.02 | locus YER015W, strain faa2, active compounds read low 1 | locus YER016W, strain bim1, active compounds read low 0.994 | locus YER110C, active compounds read low 0.987 | locus YER111C, strain swi4, active compounds read low 0.998 | locus YER155C, strain BEM2 (second series), active compounds read low 1.01 | locus YER155C, strain BEM2, active compounds read low 1 | locus YER167W, strain BCK2, active compounds read low 1 | locus YFR010W, strain ubp6, active compounds read low 1.01 | locus YGL078C, strain dbp3, active compounds read low 1.02 | locus YGL086W, strain mad1, active compounds read low 0.999 | locus YGL167C, strain pmr1, active compounds read low 0.989 | locus YGL173C, strain kem1, active compounds read low 1 | locus YGL227W, strain vid30, active compounds read low 1 | locus YGL240W, strain doc1, active compounds read low 1.01 | locus YGL248W, strain PDE1, active compounds read low 1.05 | locus YGL253W, strain hxk2, active compounds read low 0.996 | locus YGR135W, strain pre9, active compounds read low 1.07 | locus YGR252W, strain gcn5, active compounds read low 1.08 | locus YHR013C, strain ard1, active compounds read low 1.05 | locus YHR027C, strain rpn1, active compounds read low 0.992 | locus YHR030C, strain SLT2, active compounds read low 0.985 | locus YHR079C, strain IRE1 (second series), active compounds read low 1.02 | locus YHR079C, strain IRE1, active compounds read low 0.994 | locus YHR094C, strain hxt1, active compounds read low 1.01 | locus YHR129C, strain ARP1, active compounds read low 1.02 | locus YHR142W, strain chs7, active compounds read low 0.981 | locus YHR200W, strain rpn10, active compounds read low 1.03 | locus YIL066C, strain RNR3, active compounds read low 1.02 | locus YIL073C, strain SPO22, active compounds read low 1.07 | locus YIL125W, strain kgd1, active compounds read low 1 | locus YIR030C, strain dcg1, active compounds read low 0.99 | locus YJL092W, strain hpr5, active compounds read low 0.997 | locus YJL095W, strain BCK1 (second series), active compounds read low 1 | locus YJL095W, strain BCK1, active compounds read low 1.04 and 1 | locus YJL115W, strain asf1, active compounds read low 1.01 | locus YJL129C, strain trk1, active compounds read low 1.04 | locus YJL134W, strain LCB3, active compounds read low 1 | locus YJL154C, strain vps35, active compounds read low 0.989 | locus YJL164C, strain tpk1, active compounds read low 1.01 | locus YJL166W, strain qcr8, active compounds read low 0.994 | locus YJL168C, strain set2, active compounds read low 1 | locus YJL187C, strain SWE1 (second series), active compounds read low 1.03 | locus YJL187C, strain SWE1, active compounds read low 1 | locus YJR043C, strain POL32, active compounds read low 1.08 | locus YJR066W, strain TOR1, active compounds read low 0.938 | locus YKL009W, strain mrt4, active compounds read low 1.03 | locus YKL068W, active compounds read low 1 | locus YKL085W, strain MDH1 (second series), active compounds read low 0.99 | locus YKL085W, strain MDH1, active compounds read low 0.99 | locus YKL160W, strain elf1, active compounds read low 0.994 | locus YKL190W, strain CNB1, active compounds read low 1.02 | locus YKR001C, strain vps1, active compounds read low 0.99 | locus YKR026C, strain gcn3, active compounds read low 0.999 | locus YKR091W, strain srl3, active compounds read low 1 | locus YLL001W, strain dnm1, active compounds read low 0.988 | locus YLL026W, active compounds read low 1 | locus YLL041C, strain sdh2, active compounds read low 0.985 | locus YLR027C, strain aat2, active compounds read low 0.997 | locus YLR039C, strain RIC1, active compounds read low 1.1 | locus YLR058C, strain SHM2, active compounds read low 1.01 | locus YLR102C, strain apc9, active compounds read low 0.997 | locus YLR113W, strain HOG1, active compounds read low 0.983 | locus YLR221C, strain rsa3, active compounds read low 1 | locus YLR258W, strain gsy2, active compounds read low 0.995 | locus YLR262C, strain YPT6 (second series), active compounds read low 0.914 | locus YLR268W, strain sec22, active compounds read low 1.01 | locus YLR320W, strain mms22, active compounds read low 0.999 | locus YLR342W, strain FKS1 (second series), active compounds read low 0.997 | locus YLR342W, strain FKS1, active compounds read low 0.994 | locus YLR357W, strain rsc2, active compounds read low 1.07 | locus YLR370C, strain arc18, active compounds read low 0.99 | locus YLR371W, strain rom2, active compounds read low 1.04 | locus YLR384C, strain iki3, active compounds read low 0.994 | locus YLR418C, strain cdc73, active compounds read low 1.06 | locus YML016C, strain PPZ1, active compounds read low 0.998 | locus YML032C, strain rad52, active compounds read low 1.01 | locus YML120C, strain ndi1, active compounds read low 1.01 | locus YML124C, strain tub3, active compounds read low 1 | locus YMR058W, strain fet3, active compounds read low 0.997 | locus YMR078C, strain ctf18, active compounds read low 1.01 | locus YMR125W, strain sto1, active compounds read low 1.01 | locus YMR129W, active compounds read low 1 | locus YMR205C, strain PFK2, active compounds read low 1.02 | locus YMR223W, strain ubp8, active compounds read low 1 | locus YMR231W, strain pep5, active compounds read low 0.989 | locus YMR307W, strain GAS1, active compounds read low 1.31 | locus YNL067W, strain RPL9B, active compounds read low 1.02 | locus YNL071W, strain lat1, active compounds read low 0.994 | locus YNL183C, strain NPR1, active compounds read low 0.932 | locus YNL209W, strain ssb2, active compounds read low 0.994 | locus YNL233W, strain BNI4, active compounds read low 1.06 | locus YNL248C, strain rpa49, active compounds read low 1.01 | locus YNL250W, strain rad50, active compounds read low 1.05 | locus YNL271C, strain bni1, active compounds read low 0.995 | locus YNL298W, strain CLA4, active compounds read low 0.975 | locus YNL307C, strain MCK1, active compounds read low 1.02 | locus YNL322C, strain KRE1 (second series), active compounds read low 1 | locus YNL322C, strain KRE1, active compounds read low 1.01 | locus YNR049C, strain mso1, active compounds read low 1 | locus YNR052C, strain pop2, active compounds read low 1.02 | locus YOL012C, strain htz1 1.39 | locus YOL147C, strain pex11, active compounds read low 0.994 | locus YOR001W, strain rrp6, active compounds read low 0.992 | locus YOR061W, strain CKA2, active compounds read low 1 | locus YOR069W, strain VPS5, active compounds read low 0.996 | locus YOR070C, strain gyp1, active compounds read low 0.99 | locus YOR080W, strain dia2, active compounds read low 1.01 | locus YOR083W, strain WHI5, active compounds read low 0.993 | locus YOR106W, strain vam3, active compounds read low 0.999 | locus YOR136W, strain idh2, active compounds read low 1 | locus YOR144C, strain elg1, active compounds read low 1 | locus YOR184W, strain ser1, active compounds read low 0.94 | locus YOR231W, strain MKK1, active compounds read low 1 | locus YOR265W, strain rbl2, active compounds read low 0.999 | locus YOR270C, strain vph1, active compounds read low 0.976 | locus YOR290C, strain snf2, active compounds read low 1.01 | locus YOR316C, strain cot1, active compounds read low 1.02 | locus YPL051W, strain arl3, active compounds read low 0.984 | locus YPL055C, strain LGE1, active compounds read low 1.09 | locus YPL078C, strain atp4, active compounds read low 0.995 | locus YPL106C, strain sse1, active compounds read low 1.07 | locus YPL240C, strain hsp82, active compounds read low 0.986 | locus YPL256C, strain CLN2, active compounds read low 0.972 | locus YPR119W, strain clb2, active compounds read low 0.99 | locus YPR141C, strain kar3, active compounds read low 0.998 | locus YPR163C, strain tif3, active compounds read low 1.01 | locus YPR167C, strain met16, active compounds read low 1.01 | strain wtn01, active compounds read low 0.992
